SMILES strings stand for the structures. Out of some 39,000 compounds screened, about 1,500 (3.8%) were called active. Many of the other results were omitted from the sample, so actives are more common in it than they were.

For the assay, the system named is HSkMC (human skeletal muscle cells). The assay is described as follows: cytotoxicity call (relative viability < 0.9). The conditions noted are these: 10 µM.
For `Cn1cc(-c2ccno2)c(C(=O)O)n1`, the cytotoxicity call was “inactive”.

`C[C@@H]1CCCCO[C@H](CN(C)Cc2ccc3c(c2)OCO3)[C@H](C)CN([C@@H](C)CO)C(=O)c2cc(NS(=O)(=O)c3ccccc3)ccc2O1`: the cytotoxicity call is “inactive”.

As to `O=C1CN(S(=O)(=O)Cc2ccccc2)C[C@H]2[C@H](c3ccc(C#Cc4cccc(F)c4)cc3)[C@@H](CO)N12`, the cytotoxicity call was “inactive”.

As to `Oc1ccc(F)c2ccccc12`, the cytotoxicity call is “inactive”.

On to `CCCN(C)C[C@H]1OCCCC[C@@H](C)Oc2ccc(NC(=O)Nc3ccc(F)cc3)cc2C(=O)N([C@@H](C)CO)C[C@H]1C`, for which the cytotoxicity call was “inactive”.

In the case of `COc1ccc(CNC(=S)NCCO)cc1`, the cytotoxicity call is “inactive”.

For the molecule `CN1CCCCC[C@@H]1C(=O)O`, the cytotoxicity call was “inactive”.

Consider `Cc1cccc(S(=O)(=O)N2C[C@H](O)COC[C@H]3O[C@@H](CC(=O)NCCCN4CCOCC4)CC[C@@H]32)c1`, for which the cytotoxicity call is “inactive”.

Consider `CC12CCC3c4ccc(O)cc4CCC3C1CCC2OC(=O)CCC1CCCC1` (centres undefined), for which the cytotoxicity call was “active”.

Regarding `CCS(=O)(=O)Nc1ccc2c(c1)C(=O)N(C)[C@@H]1CC[C@@H](CC(=O)N[C@H]3CCN(Cc4ccccc4)C3)O[C@H]1CO2`, the cytotoxicity call is “inactive”.

In the case of `COC[C@@H]1CNN1C(=O)c1cc(C)oc1C`, the cytotoxicity call was “inactive”.

For the molecule `C[C@@H]1CCCCO[C@H](CN(C)Cc2ccc(Cl)c(Cl)c2)[C@@H](C)CN([C@H](C)CO)C(=O)c2cc(NC(=O)Nc3ccc(F)cc3)ccc2O1`, the cytotoxicity call was “inactive”.

Regarding `COc1cc(CN2CCC(C(=O)N[C@@H](c3ccc(F)cc3)c3ccc4ccccc4n3)CC2)cc(OC)c1`, the cytotoxicity call is “inactive”.

Turning to `C[C@H](NC(=O)[C@@H]1N[C@@H]2c3ccc(-c4ccc(C(=O)N(C)C)cc4)c(=O)n3C[C@@H]2[C@H]1CO)c1ccccc1`, the cytotoxicity call is “inactive”.

Turning to `CC(C)NC(=O)Nc1ccc2c(c1)C(=O)N([C@@H](C)CO)C[C@@H](C)[C@@H](CN(C)C(=O)NC1CCCCC1)O2`, the cytotoxicity call was “inactive”.

For `COc1ccc(NC(=O)Nc2ccc3c(c2)C(=O)N([C@H](C)CO)C[C@H](C)[C@@H](CN(C)Cc2ccc(C(F)(F)F)cc2)OCCCC[C@H](C)O3)cc1`, the cytotoxicity call was “inactive”.

With `C=CCNC(=O)[C@H]1CCCN(S(C)(=O)=O)C1`, the cytotoxicity call was “inactive”.

For the molecule `O=C(C[C@@H]1C=C[C@@H](NC(=O)Cc2ccccn2)[C@@H](CO)O1)NCCCN1CCOCC1`, the cytotoxicity call was “inactive”.

As to `CCC(C)C(N)C(=O)O` (centres undefined), the cytotoxicity call was “inactive”.

For the molecule `COCCNC(=O)C[C@@H]1CC[C@H]2[C@@H](COC[C@@H](O)CN2C(=O)Nc2ccc3c(c2)OCO3)O1`, the cytotoxicity call was “inactive”.

On to `C[C@@H]1CN([C@@H](C)CO)C(=O)c2c(c3ccccc3n2C)-c2ccccc2CO[C@H]1CN(C)Cc1ccc(-c2ccccc2)cc1`, for which the cytotoxicity call is “inactive”.

Take `Cc1noc(C)c1S(=O)(=O)Nc1ccc2c(c1)CC(=O)N([C@@H](C)CO)C[C@@H](C)[C@H](CN(C)Cc1ccc(-c3ccccc3)cc1)O2`: the cytotoxicity call was “active”.

Take `C[C@H]1CCCCO[C@@H](CN(C)S(C)(=O)=O)[C@@H](C)CN([C@@H](C)CO)C(=O)c2cc(N(C)C)ccc2O1`: the cytotoxicity call was “inactive”.

As to `Cc1noc(C)c1NC(=O)Nc1ccc2c(c1)CC(=O)N([C@H](C)CO)C[C@H](C)[C@H](CN(C)S(=O)(=O)c1ccccc1)O2`, the cytotoxicity call is “inactive”.

On to `C[C@H]1CCCCO[C@H](CN(C)Cc2ccncc2)[C@@H](C)CN([C@@H](C)CO)C(=O)c2cc(NC(=O)CCC(F)(F)F)ccc2O1`, for which the cytotoxicity call was “inactive”.

Turning to `COc1ccccc1CN(C)C[C@@H]1OCc2ccccc2-c2c(n(C)c3ccccc23)C(=O)N([C@H](C)CO)C[C@H]1C`, the cytotoxicity call was “inactive”.

Consider `CC1(C)OC2CC3C4CCC5=CC(=O)CCC5(C)C4(F)C(O)CC3(C)C2(C(=O)CCl)O1` (centres undefined), for which the cytotoxicity call was “inactive”.

For `C[C@@H]1CN([C@H](C)CO)C(=O)Cc2cc(NC(=O)Nc3ccc(F)cc3)ccc2O[C@@H]1CN(C)Cc1ccc(Oc2ccccc2)cc1`, the cytotoxicity call was “active”.

Consider `COc1ccc(CN(C)C[C@H]2OCCCC[C@@H](C)Oc3ccc(NC(=O)Nc4ccc(F)cc4)cc3C(=O)N([C@H](C)CO)C[C@H]2C)cc1`, for which the cytotoxicity call is “active”.

On to `C[C@H]1CN([C@@H](C)CO)C(=O)c2cc(NC(=O)Nc3ccccc3)ccc2O[C@H]1CN(C)Cc1ccc(C(F)(F)F)cc1`, for which the cytotoxicity call is “inactive”.

For `CCn1c(Cl)nc2c1c(=O)n(C)c(=O)n2C`, the cytotoxicity call is “inactive”.

Turning to `Cc1noc(C)c1S(=O)(=O)Nc1ccc2c(c1)CC(=O)N([C@@H](C)CO)C[C@@H](C)[C@@H](CN(C)Cc1ccc(-c3ccccc3)cc1)O2`, the cytotoxicity call was “inactive”.

Take `C[C@@H]1CN([C@H](C)CO)C(=O)Cc2cc(NS(=O)(=O)c3ccc(Cl)cc3)ccc2O[C@H]1CN(C)C(=O)Nc1cccc2ccccc12`: the cytotoxicity call is “inactive”.

As to `C[C@@H]1CN([C@H](C)CO)C(=O)c2cccc(NC(=O)Nc3ccc(C(F)(F)F)cc3)c2O[C@H]1CN(C)Cc1ccccc1`, the cytotoxicity call is “inactive”.

On to `COc1ccc(S(=O)(=O)N(C)C[C@@H]2OCCCC[C@H](C)Oc3ccc(NS(=O)(=O)c4ccc(Cl)cc4)cc3C(=O)N([C@H](C)CO)C[C@@H]2C)cc1`, for which the cytotoxicity call is “inactive”.

Take `CC(C)NC(=N)NC(=N)Nc1ccc(Cl)cc1.Cl`: the cytotoxicity call was “inactive”.

For `C[C@H](CO)N1C[C@H](C)[C@@H](CN(C)Cc2ccc(C(=O)Nc3ccccc3N)cc2)Oc2ccc(NC(=O)CCN3CCOCC3)cc2CC1=O`, the cytotoxicity call is “inactive”.

Regarding `COc1ccc(S(=O)(=O)N(C)C[C@H]2Oc3ccc(NC(=O)Cn4cnnn4)cc3CC(=O)N([C@@H](C)CO)C[C@@H]2C)cc1`, the cytotoxicity call was “inactive”.

For `C=CCC[C@H](Cc1ccc(F)cc1)C(=O)O[C@@H](CNC(=O)[C@H](CC=C)CC(=O)N(CCO)Cc1ccccc1)c1ccccc1`, the cytotoxicity call was “inactive”.

Regarding `COc1ccc(CC(N)C(=O)NC2C(CO)OC(n3cnc4c(N(C)C)ncnc43)C2O)cc1.Cl.Cl` (centres undefined), the cytotoxicity call is “active”.

Take `C[C@@H]1CCCCO[C@@H](CN(C)Cc2ccc(C(F)(F)F)cc2)[C@@H](C)CN([C@H](C)CO)C(=O)c2cc(NS(C)(=O)=O)ccc2O1`: the cytotoxicity call is “inactive”.

With `CCC(=O)N(C)C[C@H]1Oc2ncc(C#C[C@@H](C)O)cc2C(=O)N([C@H](C)CO)C[C@@H]1C`, the cytotoxicity call is “inactive”.

With `C[C@H](CO)N1C[C@H](C)[C@@H](CN(C)Cc2ccc(Cl)c(Cl)c2)Oc2c(NC(=O)Nc3ccc(C(F)(F)F)cc3)cccc2C1=O`, the cytotoxicity call was “active”.

As to `CO[C@@H]1CN(C)C(=O)c2ccc(NS(=O)(=O)c3cn(C)cn3)cc2OC[C@H](C)N(Cc2cccc(F)c2)C[C@@H]1C`, the cytotoxicity call is “inactive”.

Turning to `C[C@@H]1CN([C@@H](C)CO)C(=O)c2cc(NS(=O)(=O)c3ccc(Cl)cc3)ccc2O[C@@H](C)CCCCO[C@H]1CN(C)C(=O)c1ccncc1`, the cytotoxicity call was “inactive”.

On to `O=C(COC(=O)/C=C/c1cn(-c2ccccc2)nc1-c1ccc2c(c1)OCCO2)N[C@H]1CCS(=O)(=O)C1`, for which the cytotoxicity call is “inactive”.

Regarding `CC(C)NC(=O)N(C)C[C@H]1Oc2ccc(NC(=O)NC3CCCCC3)cc2C(=O)N([C@@H](C)CO)C[C@H]1C`, the cytotoxicity call is “inactive”.

With `C[C@H]1CN([C@@H](C)CO)C(=O)Cc2cc(NS(=O)(=O)c3cn(C)cn3)ccc2O[C@@H]1CN(C)S(=O)(=O)c1ccc(Cl)cc1`, the cytotoxicity call is “inactive”.

Take `O=C(C[C@@H]1CC=CC[C@H](NC(=O)OCC2c3ccccc3-c3ccccc32)C(=O)O[C@H](c2ccccc2)CNC1=O)N[C@@H](CO)Cc1ccccc1`: the cytotoxicity call is “active”.

Consider `Cc1noc(C)c1NC(=O)Nc1ccc2c(c1)C(=O)N([C@@H](C)CO)C[C@@H](C)[C@@H](CN(C)C(=O)C1CCCCC1)OCCCC[C@@H](C)O2`, for which the cytotoxicity call was “inactive”.

In the case of `NC(=O)[C@H]1[C@@H]2C(=O)O[C@@H](c3ccccc3)[C@@H](c3ccccc3)N2[C@@H](c2ccc(O)cc2)[C@]12C(=O)Nc1ccc(C#CC3(O)CCCCCC3)cc12`, the cytotoxicity call was “inactive”.

Turning to `C[C@@H]1CN([C@H](C)CO)C(=O)c2cc(NC(=O)Cc3ccccc3)ccc2O[C@@H](C)CCCCO[C@@H]1CN(C)Cc1ccc(Cl)c(Cl)c1`, the cytotoxicity call was “inactive”.

In the case of `C[C@@H]1CN([C@H](C)CO)C(=O)c2cccc(NC(=O)Nc3ccc(F)cc3)c2O[C@@H]1CN(C)C(=O)Nc1ccc(C(F)(F)F)cc1`, the cytotoxicity call is “inactive”.

As to `COc1ccc(NC(=O)N(C)C[C@H]2Oc3c(NC(=O)C4CC4)cccc3C(=O)N([C@H](C)CO)C[C@H]2C)cc1`, the cytotoxicity call is “inactive”.

`COc1ccc(S(=O)(=O)Nc2ccc3c(c2)C(=O)N([C@@H](C)CO)C[C@@H](C)[C@@H](CN(C)Cc2ccc(Cl)c(Cl)c2)O3)cc1`: the cytotoxicity call is “active”.

For the molecule `Cc1noc(C)c1NC(=O)N(C)C[C@@H]1Oc2ccc(NS(=O)(=O)c3cn(C)cn3)cc2C(=O)N([C@H](C)CO)C[C@@H]1C`, the cytotoxicity call is “inactive”.

On to `COc1ccc(CN(C)C[C@@H]2Oc3ccc(NC(=O)Nc4ccc(C(F)(F)F)cc4)cc3C(=O)N([C@@H](C)CO)C[C@@H]2C)cc1`, for which the cytotoxicity call was “active”.

On to `C[C@@H]1CCCCO[C@@H](CN(C)Cc2ccc(Cl)c(Cl)c2)[C@H](C)CN([C@H](C)CO)C(=O)c2cc(NS(=O)(=O)c3ccc(F)cc3)ccc2O1`, for which the cytotoxicity call was “active”.

As for `CN1CCN(C(=O)C[C@@H]2CC[C@@H]3[C@H](COC[C@@H](O)CN3Cc3ccc4c(c3)OCO4)O2)CC1`, the cytotoxicity call is “inactive”.

Regarding `C[C@@H]1CCCCO[C@@H](CN(C)CC2CC2)[C@H](C)CN([C@H](C)CO)C(=O)c2cc(NC(=O)Nc3cccc4ccccc34)ccc2O1`, the cytotoxicity call is “inactive”.

`C[C@H](CO)N1C[C@H](C)[C@@H](CN(C)C(=O)Nc2ccc3c(c2)OCO3)OCCCC[C@H](C)Oc2ccc(NC(=O)C3CCCCC3)cc2C1=O`: the cytotoxicity call was “inactive”.

Take `O=C(O)/C=C\C(=O)Nc1cccc(C(=O)O)c1`: the cytotoxicity call was “inactive”.

With `Cc1ccc(S(=O)(=O)Nc2ccc3c(c2)CC(=O)N([C@H](C)CO)C[C@@H](C)[C@H](CN(C)Cc2ccc(Oc4ccccc4)cc2)O3)cc1`, the cytotoxicity call was “active”.

With `Cc1ccc(S(=O)(=O)Nc2ccc3c(c2)C(=O)N([C@H](C)CO)C[C@@H](C)[C@@H](CN(C)S(C)(=O)=O)OCCCC[C@H](C)O3)cc1`, the cytotoxicity call was “inactive”.

On to `COc1ccc(NC(=O)Nc2ccc3c(c2)C(=O)N([C@@H](C)CO)C[C@H](C)[C@@H](CN(C)C(=O)Cc2ccccc2)OCCCC[C@@H](C)O3)cc1`, for which the cytotoxicity call is “inactive”.

On to `C[C@H](CO)N1C[C@H](C)[C@H](CN(C)Cc2ccc(Cl)c(Cl)c2)Oc2ccc(NC(=O)Cn3cnnn3)cc2C1=O`, for which the cytotoxicity call was “inactive”.

Consider `COc1ccc(CN(C)C[C@H]2OCCCC[C@H](C)Oc3ccc(NC(=O)Nc4ccc(C(F)(F)F)cc4)cc3C(=O)N([C@H](C)CO)C[C@@H]2C)cc1`, for which the cytotoxicity call was “active”.

Turning to `CC(C)c1cc(C(C)C)c(CC(=O)NS(=O)(=O)Oc2c(C(C)C)cccc2C(C)C)c(C(C)C)c1`, the cytotoxicity call was “active”.

Consider `C[C@H](CO)N1C[C@H](C)[C@@H](CN(C)C(=O)Nc2cc(F)ccc2F)Oc2cc(/C=C/c3ccccc3)ccc2S1(=O)=O`, for which the cytotoxicity call is “inactive”.
